Measurements taken from PubChem BioAssay (NCI).
About 83,000 compounds went through this panel and 20% of them were active in at least one assay; those are over-represented in the sample as a whole.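 Step 1: grow cells in 96-well plates. Step 2: add test compound at a single concentration. Step 3: incubate 48 h. Step 4: record percent growth.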 A number with no mark means an inactive call. Calls of active or inactive are those of the source. Rule for the calls: active = growth percent below 10; inactive = the rest.

system: MDA-MB-468 breast; experiment: NCI-60 one-dose screen, 48 h (100 = growth as untreated, 0 = no growth, -100 = all killed); conditions: 10 µM unless noted

SMILES | growth
Clc1ccc2c(NC3CCC(NC4CCCCC4)CC3)ccnc2c1 (stereo not given) | -7.22% (active)
CCCCCCCCCCCCCCCCCCOc1ccccc1CC(=O)NCC[N+]1(C)CCOCC1 | 13.7%
Cn1cc(-c2csc(-c3cn(CCN)c4ccc(Br)cc34)n2)c2cccnc21 | 28.6%
CCCCCCCCCc1cc[n+](CC(=O)c2ccc([N+](=O)[O-])cc2)cc1 | -18.6% (active)
CC1(C)CCCC2=C1C(=O)N(SC(Cl)(Cl)Cl)C2=O | 79.6%
N#CN1CC[C@H](C(=O)Nc2ncc(-c3ccncc3)s2)C1 | -35.7% (active)
S=C1SCN(Cc2ccccc2)CN1Cc1ccco1 | 31.9%
COc1cccc(-c2nc3sccn3c2/C=C/C(=O)c2ccc(C(F)(F)F)cc2)c1 | 75.6%
O=C(c1ccccc1)c1c(/C=C/c2ccc(Cl)cc2)nc2ccccc2c1/C=C/c1cccs1 | 94.3%
COc1ccc(Cn2cc3c(c2-c2ccccc2)CCCc2cnoc2-3)cc1 | 47.7%
C=C1C(=O)O[C@H]2[C@H]1CC/C(COC(=O)C(=O)c1cn(C)c3ccc(Cl)cc13)=C\CC[C@@]1(C)O[C@@H]21 | -88.2% (active)
c1ccc(C2Cc3ccccc3C2=NC2CCCCC2)cc1 (stereo not given) | 111%
Nc1ccccc1NC(=O)c1ccc(CN2CCC/C(=C\c3cccc(Cl)c3)C2=O)cc1 | -10.1% (active)
COc1cc(/C=N/Nc2ccc(Br)cc2)cc(OC)c1OC | 49.5%
NS(=O)(=O)c1ccc(N2N=C(c3ccccc3)CCC2=O)cc1 | 96.3%
COc1ccc2[nH]cc(-c3nc(-c4c[nH]c5ncccc45)cs3)c2c1 | 39.1%
O=C(Nc1ccc(CN2CCOCC2)cc1)c1[nH]ncc1Nc1ncnc2sccc12 | -25.6% (active)
Cc1c(O)ccc(SC#N)c1C | 112%
O=C(N/N=C/c1ccc(F)cc1)c1[nH]c2ccc(I)cc2c1-c1ccccc1 | 17.8%
CCN(CC)S(=O)(=O)c1cccc(-c2ccc3c(NC(=O)C4CC4)n[nH]c3c2)c1 | 6.55% [6.25 µM] (active)

SMILES | growth
CCN(CC)c1ccc(/C=C2/NC(=O)NC2=O)cc1 | 37.8%
CCCN1CCN(c2ccc3nc(-c4ccc5nc(-c6ccc(OCC)cc6)[nH]c5c4)[nH]c3c2)CC1 | -67.6% (active)
C[C@]12CC[C@H](O)CC1=CC[C@@H]1[C@@H]2CC[C@]2(C)C(c3cccnc3)=CC[C@@H]12 | 15.2%
CCCCCc1ccc(S(=O)(=O)Nc2cccc(-c3csc(NC(=O)CNCCN(C)C)n3)c2)cc1 | 82.9%
C=C(C)[C@@H]1CC[C@]2(C(N)=O)CC[C@]3(C)[C@H](CC[C@@H]4[C@@]5(C)CC[C@H](O)C(C)(C)[C@@H]5CC[C@]43C)[C@@H]12 | -56% [100 µM] (active)
CN1CCN(Cc2ccc(NC(=O)c3cncc(C#Cc4cnc5ccc(NCCCO)nn45)c3)cc2C(F)(F)F)CC1 | -59.6% (active)
CCN(CC)CC(O)CNc1c2ccc([N+](=O)[O-])cc2nc2cc(OC)c(OC)cc12 (stereo not given) | -44.5% (active)
CCOC(=O)c1c(Nc2nc3ccccc3s2)sc2c1CCC(=O)C2 | 94.8%
CCC(=O)c1c(C)[nH]c(C)c1C | 54.4%
CC(Oc1ccc(C(=O)O)cc1C(F)(F)F)c1ccc(Oc2ccccc2)cn1 (stereo not given) | 97.3%
Cc1ccc2c(n1)C(=O)C(Cl)=C(Nc1ccc(C)c(C)c1)C2=O | -25.3% (active)
Oc1ccc(N=Cc2ccc(OCc3ccccc3)cc2)cc1 | 97.6%
CC(NC(=O)Oc1cccc2ccccc12)c1ccccc1 (stereo not given) | 107%
C=CN(C(=O)N1CCN(c2cc3c(cc2F)c(=O)c(C(=O)O)cn3C2CC2)CC1)c1nc(-c2ccc(C)cc2)cs1 | 44.4%
Cn1c2ccccc2c2c3[nH]c(=O)[nH]c(=O)c3c3c4ccccc4n(C)c3c21 | 32.4%
COc1ccc2c(c1)c(-c1nc(N)nnc1-c1c[nH]c3ccccc13)cn2C | -9.57% (active)
CCOc1ccc2[nH]c(=S)sc2c1 | 107%
BrCCCc1n(Cc2ccc3ccccc3c2)c2ccccc2[n+]1Cc1ccc2ccccc2c1 | -68% (active)
Clc1ccc2c(NCCNc3nc(N4CCOCC4)nc4ccccc34)ccnc2c1 | 25.1%
Cc1nc2cc(Nc3nc(Cl)nc(Nc4ccc(F)cc4)n3)ccc2n1Cc1ccccc1 | 76.2%
